Structures are written as SMILES. Unmarked numbers belong to inactive results. Activity calls are given as the source filed them.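 The calls were made as follows, unless noted: active = mean inhibition above 46.68%, the untreated control wells mean plus 3 SD; inactive = the rest.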

Consider 33 compounds from PubChem BioAssay.

In assay [1] the target is Nuclear receptor coactivator 1 (Homo sapiens) (UniProt Q15788). The experiment in a line: NCOA1 GAL4-fusion reporter inhibition – cell-based, luminescence, quadruplicate, confirmation (AID 588820).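 Also: 0% = DMSO wells and 100% = gossypol 36 µM treated wells.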 As to conditions: HEK293 GAL4-SRC1 luciferase reporter, at 3.6 µM, hits give high values. Background: Reporter assays use an easily measured gene product as a stand-in for the process of interest.
Chain of Nuclear receptor coactivator 1 (Homo sapiens) (Q15788 whole entry, looked up, the tested form may be a part): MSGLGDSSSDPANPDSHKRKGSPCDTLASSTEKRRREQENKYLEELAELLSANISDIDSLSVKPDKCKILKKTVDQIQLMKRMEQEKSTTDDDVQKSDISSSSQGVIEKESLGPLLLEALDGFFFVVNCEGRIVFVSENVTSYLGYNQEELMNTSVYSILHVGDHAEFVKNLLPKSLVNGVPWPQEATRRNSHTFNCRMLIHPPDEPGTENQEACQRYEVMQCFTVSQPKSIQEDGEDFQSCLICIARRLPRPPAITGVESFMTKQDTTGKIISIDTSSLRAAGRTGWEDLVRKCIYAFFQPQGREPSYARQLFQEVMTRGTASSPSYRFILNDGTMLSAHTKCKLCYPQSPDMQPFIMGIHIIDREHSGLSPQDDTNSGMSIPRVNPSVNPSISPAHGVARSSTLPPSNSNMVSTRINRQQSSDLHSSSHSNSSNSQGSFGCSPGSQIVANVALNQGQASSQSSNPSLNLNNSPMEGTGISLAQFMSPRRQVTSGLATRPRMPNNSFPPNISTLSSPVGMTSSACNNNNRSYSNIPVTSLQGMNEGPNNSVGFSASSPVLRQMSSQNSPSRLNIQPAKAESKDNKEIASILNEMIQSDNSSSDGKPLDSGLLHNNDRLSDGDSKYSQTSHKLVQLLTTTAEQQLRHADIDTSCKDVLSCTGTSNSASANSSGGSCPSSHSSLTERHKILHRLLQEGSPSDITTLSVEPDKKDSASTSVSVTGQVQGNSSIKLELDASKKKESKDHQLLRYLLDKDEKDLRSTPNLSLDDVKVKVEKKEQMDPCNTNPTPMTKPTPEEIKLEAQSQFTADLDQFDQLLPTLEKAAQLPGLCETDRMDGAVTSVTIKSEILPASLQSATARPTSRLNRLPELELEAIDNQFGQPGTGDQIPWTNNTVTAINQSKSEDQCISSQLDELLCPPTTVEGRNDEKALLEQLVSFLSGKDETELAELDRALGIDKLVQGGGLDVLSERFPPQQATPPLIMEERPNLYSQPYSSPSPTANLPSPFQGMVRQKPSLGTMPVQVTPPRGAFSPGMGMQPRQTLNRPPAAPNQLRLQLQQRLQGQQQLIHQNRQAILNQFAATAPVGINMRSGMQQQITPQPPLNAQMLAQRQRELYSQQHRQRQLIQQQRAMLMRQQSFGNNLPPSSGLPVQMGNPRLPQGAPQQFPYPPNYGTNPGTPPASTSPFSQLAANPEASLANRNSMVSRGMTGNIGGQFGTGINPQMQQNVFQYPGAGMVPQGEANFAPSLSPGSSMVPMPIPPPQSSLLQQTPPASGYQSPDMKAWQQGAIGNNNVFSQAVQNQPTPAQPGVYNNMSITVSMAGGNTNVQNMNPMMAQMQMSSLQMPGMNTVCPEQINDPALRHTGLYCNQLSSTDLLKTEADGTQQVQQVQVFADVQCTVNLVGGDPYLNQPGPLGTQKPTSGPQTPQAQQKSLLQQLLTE

Assay [2] is described as follows: repression of VP16-driven luciferase reporter – cell-based, luminescence, high throughput, counter-screen for SRC1 inhibitor project (AID 588824; in the data active = inhibition above about 25%). As to conditions: cell-based VP16 transactivation luciferase luminescence; at 3.6 µM; hits give high values.

For `O=C(Cc1cccs1)N(CC1CCCO1)C1(C(=O)NC2CCCC2)CCCCC1` (stereo unspecified), the inhibition (as a rule, the relative decrease from the control value, in per cent) in assay [1] was 3.51%; in assay [2], 17.6%.

`COc1ccc(C(O)(C(C)C)C(CN2CCOCC2)c2ccc(Cl)cc2)cc1` (stereo unspecified): the values for the inhibition in assay [1] and in assay [2] were 16.2% and 13.8%, respectively.

In the case of `COc1ccc(Cl)cc1NC(=O)CN(C)C(=O)c1ccc(COc2ccccc2)cc1`, the results for the inhibition in assay [1] and in assay [2] were -31.4% and -12.9%, respectively.

As for `CN(Cc1ccccc1)C(=O)c1ccc(NC(=O)C2CCCN(C(=O)OC(C)(C)C)C2)cc1` (stereo unspecified), the inhibition in assay [1] is -1.28%; in assay [2] it was 8.32%.

Turning to `O=C(Nc1ccccc1)N1CCCN(c2ccc(C(F)(F)F)cn2)CC1`, the inhibition in assay [1] is -0.62%; in assay [2], -2.54%.

As for `CC(=O)NCCOc1nc(N(C)C)nc(N(C)C)n1`, the figures for the inhibition in assay [1] and in assay [2] were -4.35% and 0%, respectively.

As to `CCc1nnc(NC(=O)CCC(=O)NCc2ccccc2Cl)s1`, the inhibition in assay [1] was 10.2%; in assay [2], 6.37%.

Turning to `CCC(Oc1ccccc1)C(=O)Nc1cc(C(F)(F)F)ccc1N1CCOCC1` (stereo unspecified), the inhibition is 10.6% in assay [1] and 1.21% in assay [2].

For the compound `c1ccc2c(c1)ccc1ncccc12`, the inhibition was 1.02% in assay [1] and 6.62% in assay [2].

As to `CCc1nnc(SCc2ccc(C(=O)OC)o2)n1N`, the inhibition in assay [1] is -6.33%; in assay [2], 4.87%.

As for `CCN(CC)CCNC(=O)CCN1N=C(c2ccccc2)CCC1=O`, the inhibition was -4.6% in assay [1] and -9.8% in assay [2].

Turning to `Cc1cc(CSc2ccccc2)ccc1NC(=O)c1ccc(CN2CCOCC2)cc1`, the inhibition in assay [1] is -33.7%; in assay [2] it was 33.4% (active).

With `Cn1c2ccccc2c(=O)c2ccc(C#CC3(O)CCCCC3)cc21`, the inhibition in assay [1] is -132%; in assay [2] it was -43.1%.

On to `Cc1ccc(S(=O)(=O)N(C)c2ccc(C(=O)Nc3ccccc3C(=O)N3CCOCC3)cc2)cc1`, for which the inhibition in assay [1] is -10.1%; in assay [2], -3.41%.

Consider `CCC(Cc1ccccc1)NC(=O)CCNS(=O)(=O)c1cc(Br)cnc1N` (stereo unspecified), for which the values for the inhibition in assay [1] and in assay [2] were 0.75% and 5.04%, respectively.

Regarding `COc1ccc(C(=O)NNC(=O)C(=O)Nc2ccc(C)c(Cl)c2)cc1`, the inhibition is 5.87% in assay [1] and -0.11% in assay [2].

As to `Cc1c(C(=O)N2CCN(Cc3ccc4c(c3)OCO4)CC2)sc2ncnc(N3CCN(c4ccccc4)CC3)c12`, the values for the inhibition in assay [1] and in assay [2] were 11.3% and 19.7%, respectively.

Take `CCC(CC)C(=O)N(C)c1c(C)nc2c(OCc3ccc(OC(F)F)cc3)cccn12`: the inhibition is -18.2% in assay [1] and 5.06% in assay [2].

Take `COc1cc(/C=C/C(=O)Nc2ccc3nc4n(c(=O)c3c2)CCCC4)cc(OC)c1OC`: the inhibition in assay [1] was -22.6%; in assay [2], -26.8%.

For `CC(C)n1c(SCC(=O)Nc2nc3c(s2)CCCC3)nc2c1c(=O)n(C)c(=O)n2C`, the inhibition in assay [1] was 29.2%; in assay [2] it was 23.6%.

Regarding `Cc1cccc(C)c1NC(=S)N(CCN(C)C)Cc1cccs1`, the values for the inhibition in assay [1] and in assay [2] were -19.4% and -2.41%, respectively.

On to `CC(=O)c1c(C)[nH]c(C(=O)COc2ccc3ccc(=O)oc3c2)c1C`, for which the inhibition was -13.5% in assay [1] and 4.04% in assay [2].

`Cn1c(O)c(N=NC(=N)N)c2ccccc21`: the inhibition in assay [1] is 5.65%; in assay [2], 11.6%.

As to `O=C(Nc1nc(-c2ccc(F)c(F)c2)cs1)c1cnccn1`, the inhibition is 7.57% in assay [1] and -11.4% in assay [2].

Regarding `CCc1noc(C)c1C(=O)Nc1ccccc1N1CCOCC1`, the results for the inhibition in assay [1] and in assay [2] were -11% and 1.51%, respectively.

In the case of `CCCCCCCCNc1ncnc2[nH]ncc12`, the inhibition in assay [1] is -9.61%; in assay [2] it was 19.6%.

`O=C(NC1CCCCC1)c1n[nH]c2c1CCCCC2`: the inhibition in assay [1] is -44.7%; in assay [2], -18.1%.

On to `O=C(NNC(=O)c1ccccc1O)c1ccc(Cl)c(S(=O)(=O)N2CCc3ccccc32)c1`, for which the results for the inhibition in assay [1] and in assay [2] were 8.03% and 14.9%, respectively.

Regarding `Cc1ccc(Cc2c(-c3ccco3)nc3c4ccccc4ccn23)cc1`, the values for the inhibition in assay [1] and in assay [2] were -81.9% and -34.6%, respectively.

With `CC(C)N1C(=O)/C(=C\c2nc3ccccc3c(=O)n2-c2ccccc2)c2ccccc21`, the figures for the inhibition in assay [1] and in assay [2] were 7.4% and 24.2%, respectively.

Regarding `CC(C)(C)NC(=O)C1(C)CCC(=O)N1CCCn1ccnc1` (stereo unspecified), the inhibition was 22.2% in assay [1] and 16.9% in assay [2].

On to `CCn1c(=O)n(CC)c2cc(N3CCCC3)c(NC(=O)c3ccccc3OC)cc21`, for which the results for the inhibition in assay [1] and in assay [2] were -13.7% and -7.42%, respectively.

For `Fc1ccc2[nH]c3c(NCc4ccccc4)ncnc3c2c1`, the inhibition in assay [1] is 2.59%; in assay [2] it was 20.2%.
